“And” between values parts separate entries of the source, which are not always exact repeats. Equal values may be shown once. Results filed as inconclusive are left out. Some compounds were tested as several samples or in several runs, with calls that do not always agree. The source made the active and inactive calls. Unless noted, the call rests on the fitted dose curve.
How the values were obtained:
[1] = Cell Viability - BJ (AID 421); conditions: BJ fibroblast viability, qHTS;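 further: potency means the concentration at half of the fitted maximal effect; cells exposed to compound for 40 hours at 37 °C before readout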
Outline: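 Cytotoxicity as drop in intracellular ATP (CellTiter-Glo, 20 min RT) after 40 hr compound exposure of BJ fibroblasts at 37 °C. Titrations scaled between DMSO and 100 uM tamoxifen, Hill-fitted for AC50.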

[2] = Cell Viability - Hek293 (AID 427;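 active means compounds whose dose-response curve shows a full or clear partial loss of cell viability, called from curve shape rather than a numeric limit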;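 further: potency means the concentration at half of the fitted maximal effect; cells exposed to compound for 40 hours at 37 °C before reading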); conditions: qHTS
Outline: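 Luminescent ATP content (CellTiter-Glo, 20 min at room temperature) was measured after a 40 hr, 37 °C compound exposure of HEK293 cells. AC50 values came from Hill-equation fits of qHTS concentration-response data normalized to DMSO and 100 uM tamoxifen.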

[3] = Cell Viability - HepG2 (AID 433); conditions: qHTS;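 further: potency means the concentration at half of the fitted maximal effect; potency for ATP loss meaning cytotoxicity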
Outline: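 HepG2 cells, 1500 per well, treated 40 hr at 37 °C in complete medium; viability from intracellular ATP by CellTiter-Glo luminescence. Normalized to DMSO and 100 uM tamoxifen; AC50 from Hill fit of qHTS concentration-response.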

[4] = Cell Viability - SK-N-SH (AID 435); conditions: SK-N-SH neuroblastoma cell viability qHTS;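 further: potency means the concentration at half of the fitted maximal effect; compound exposure lasted 40 h at 37 °C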
Outline: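 SK-N-SH neuroblastoma cells (1500/well) treated 40 h at 37 °C in complete medium; viability read as cellular ATP by CellTiter-Glo luminescence. Normalized to DMSO and 100 uM tamoxifen; AC50 from Hill fits of qHTS concentration-response.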

[5] = target: Mitogen-activated protein kinase 10 (Mus musculus) (UniProt Q61831); assay: JNK3 AlphaScreen Assay (AID 530; active means well fitted curve in either direction with a large enough effect, not every such curve was filed as active;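 further: kinase came from lysate of stimulated human HepG2 cells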; further: potency means the concentration at half of the fitted maximal effect;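 on activity change, negative = inhibition: signal reports phosphorylation of biotinylated GST-cJun 1-79 at Ser73 with 10 µM ATP; on the % scale 0 is the no-effect control and ±100 the full control effect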); conditions: JNK3 lysate, c-Jun phosphorylation; series mostly up to 57.1 µM
Outline: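 HepG2 lysate (IL-1b/TNFa pre-activated) + biotin-GST-cJun 1-79 + anti-pSer73 cJun; cpd titration, 15 min RT; ATP 10 uM start; Tris pH 7.6, MgCl2, DTT, vanadate; beads in EDTA buffer; AlphaScreen.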

[6] = Cell Viability - N2a (AID 540; active means well fitted curve in the direction sought with a large enough effect; an effect the other way counts as inactive or inconclusive; further: nearly all actives have a fitted effect of over 45% in size; further: potency means the concentration at half of the fitted maximal effect;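 on activity change, negative = cytotoxicity: plate controls were DMSO alone for no effect and tamoxifen control for full effect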); conditions: N2a mouse neuroblastoma cell viability; activity change, negative = cytotoxicity: at 92.2 µM (top of the series)
Outline: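 In this qHTS cytotoxicity screen, ATP-dependent luciferase luminescence reports viable N2a cells after a 40 hr compound exposure in complete culture medium. Potencies are AC50 values from standard Hill equation fits.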

[7] = Cell Viability - NIH 3T3 (AID 541; active means well fitted curve in the direction sought with a large enough effect; an effect the other way counts as inactive or inconclusive; further: nearly all actives have a fitted effect of over 25% in size; further: potency means the concentration at half of the fitted maximal effect;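 on activity change, negative = cytotoxicity: plate controls were DMSO alone for no effect and tamoxifen positive control for full effect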); conditions: NIH 3T3 cell viability, qHTS; activity change, negative = cytotoxicity: at 92.2 µM (top of the series)
Outline: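 In this cytotoxicity screen, acute toxicity is scored as an ATP drop measured by CellTiter-Glo in NIH 3T3 fibroblasts following a 40 hr, 37 °C incubation with compound.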

[8] = Cell Viability - H-4-II-E (AID 543; active means well fitted curve in the direction sought with a large enough effect; an effect the other way counts as inactive or inconclusive; further: nearly all actives have a fitted effect of over 35% in size; further: potency means the concentration at half of the fitted maximal effect); conditions: H-4-II-E rat hepatoma viability; series mostly up to 92.2 µM
Outline: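 AC50 from Hill-modelled qHTS concentration-response curves. H-4-II-E rat hepatoma cells in complete medium, 40 hr exposure at 37 °C, viability by CellTiter-Glo ATP luminescence.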

[9] = Cell Viability - SH-SY5Y (AID 544; active means well fitted curve in the direction sought with a large enough effect; an effect the other way counts as inactive or inconclusive; further: nearly all actives have a fitted effect of over 55% in size; further: potency means the concentration at half of the fitted maximal effect;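 on viability change, negative = cytotoxic: 0% = DMSO alone and -100% = 100 µM tamoxifen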); conditions: SH-SY5Y neuroblastoma cell viability; viability change, negative = cytotoxic: at 92.2 µM (top of the series)
Outline: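 Quantitative HTS in SH-SY5Y neuroblastoma cells, 40 hr treatment at 37 °C, ATP content by luciferase luminescence; AC50 from Hill fits.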

[10] = AP1 Signaling Pathway (AID 357; active means well fitted curve in either direction with a large enough effect, not every such curve was filed as active;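 further: ME-180 reporter cells stimulated with EGF at its EC50 level; on the % scale 0 is the no-effect control and ±100 the full control effect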); conditions: ME-180 AP-1-bla reporter, EGF-induced, beta-lactamase ratio, 5 h
Outline: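 Cells are seeded overnight, exposed to compound titrations and an EC50 level of EGF for 5 hours at 37 °C, then loaded with CCF4 dye for 2.5 hours. Beta-lactamase activity under the AP-1 element is read as a blue/green ratio.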

[11] = Stat Signaling Pathway (AID 446; active means well fitted curve in either direction with a large enough effect, not every such curve was filed as active;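 further: ME-180 cervical cancer cells given 40 pM IL-6 alongside compound; SIE-controlled beta-lactamase reporter measured as 460/530 nm FRET emission ratio; on the % scale 0 is the no-effect control and ±100 the full control effect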); conditions: ME-180 (cervical carcinoma) SIE beta-lactamase reporter, IL-6 stimulated, 5 h
Outline: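 FRET read-out (405 nm excitation, 460/530 nm emission) of a beta-lactamase reporter under a STAT-inducible element in ME-180 cervical carcinoma cells. Cells with compound receive 40 pM IL-6 for 5 h. Values are normalised to AC90 stimulation and AC90 JAK-inhibitor controls.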

[12] = target: Glucocorticoid receptor (Homo sapiens) (UniProt P04150); assay: GR-GFP Redistribution (AID 450;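 active means compounds whose dose series gives a full or clear partial fitted curve of increased nuclear translocation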; further: potency means the concentration at half of the fitted maximal effect); conditions: U2OS GR-GFP nuclear translocation, laser cytometry, 2 h
[13] = Cell Viability - Jurkat (AID 426;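 active means dose-dependent loss of cell ATP signal giving a full or clear fitted curve, ranked by lower potency value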; further: potency means the concentration at half of the fitted maximal effect); conditions: qHTS
Outline: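 Cytotoxicity was scored as loss of cellular ATP, measured by luciferase-based luminescence, in Jurkat clone E6-1 cells after 40 h compound treatment; tamoxifen and doxorubicin served as positive controls.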

[14] = Cell Viability - MRC5 (AID 434); conditions: MRC5 lung fibroblast viability, qHTS;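 further: potency means the concentration at half of the fitted maximal effect; potency reflects cytotoxicity seen as loss of intracellular ATP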
Outline: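 ATP luminescence read-out (CellTiter-Glo, 20 min RT) after 40 hr, 37 °C compound exposure of 1500 MRC5 cells/well. Data normalized to DMSO (basal) and 100 uM tamoxifen (100% inhibition); AC50 from standard Hill equation.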

[15] = Cell Viability - HUV-EC-C (AID 542; active means well fitted curve in the direction sought with a large enough effect; an effect the other way counts as inactive or inconclusive; further: on the % scale 0 is the no-effect control and ±100 the full control effect; nearly all actives have a fitted effect of over 35% in size); conditions: HUV-EC-C endothelial cell viability, qHTS; series mostly up to 92.2 µM
Outline: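 Concentration-dependent ATP loss in HUV-EC-C cells is the measure. Exposure lasts 40 hr at 37 °C; luminescence follows CellTiter-Glo addition, and Hill fits give AC50.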

[16] = Cell Viability - Renal Proximal Tubule (AID 545; active means well fitted curve in the direction sought with a large enough effect; an effect the other way counts as inactive or inconclusive;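 further: 0% = DMSO only and -100% = 100 µM tamoxifen; nearly all actives have a fitted effect of over 40% in size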); conditions: renal proximal tubule cells viability, primary cells of rat origin; activity change, negative = cytotoxicity: at 91.7 µM (top of the series)
Outline: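 Rat renal proximal tubule primary cells, 1000/well, exposed to compounds for 40 hr at 37 °C in complete medium; cellular ATP read by CellTiter-Glo luminescence. AC50 from concentration-response fitted with standard Hill equation.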

[17] = NFAT Signaling Pathway (AID 444; active means well fitted curve in either direction with a large enough effect, not every such curve was filed as active;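 further: carbachol stimulus at about its EC50 of 1 µM final; on the % scale 0 is the no-effect control and ±100 the full control effect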); conditions: Jurkat NFAT-bla M1, carbachol, beta-lactamase ratio, 5 h; at 38 µM (top of the series) unless noted
Outline: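 Jurkat cells with NFAT-driven β-lactamase reporter and co-expressed M1 receptor, stimulated with carbachol (final 1 uM, ~EC50), compound titration, 5 h at 37 °C. CCF4 loaded 1 h at RT; 460/530 nm ratio gave %activity and AC50.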

[18] = target: Glucocorticoid receptor (Homo sapiens) (UniProt P04150); assay: GR-EFC Redistribution (AID 451); conditions: CHO-K1 GR-EFC translocation, beta-gal luminescence, 2 h; further: potency means the concentration at half of the fitted maximal effect
Outline: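 CHO-K1 cells expressing nuclear EA and GR-ED fragments of b-gal; compounds titrated up to 46 uM final, 2 h at 37 C. GR nuclear translocation read as complemented b-gal luminescence after 1 h RT detection.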

[19] = target: Cytochrome P450 1A2 (Homo sapiens) (UniProt P05177); assay: p450-cyp1a2 (AID 410); conditions: recombinant CYP1A2, luciferin-ME demethylation, luminescence; series mostly up to 57 µM; further: potency means the concentration at half of the fitted maximal effect;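 on activity change, negative = inhibition: -100% = full effect of reference inhibitor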
Outline: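 Read-out is luminescence from luciferin produced by CYP1A2 demethylation of Luciferin-ME (100uM, at Km). Detection reagent stopped the 60 min NADPH-dependent reaction; signals were normalized to 57 uM furafylline.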

Chain of Glucocorticoid receptor (Homo sapiens) (P04150 whole entry, looked up, the tested form may be a part): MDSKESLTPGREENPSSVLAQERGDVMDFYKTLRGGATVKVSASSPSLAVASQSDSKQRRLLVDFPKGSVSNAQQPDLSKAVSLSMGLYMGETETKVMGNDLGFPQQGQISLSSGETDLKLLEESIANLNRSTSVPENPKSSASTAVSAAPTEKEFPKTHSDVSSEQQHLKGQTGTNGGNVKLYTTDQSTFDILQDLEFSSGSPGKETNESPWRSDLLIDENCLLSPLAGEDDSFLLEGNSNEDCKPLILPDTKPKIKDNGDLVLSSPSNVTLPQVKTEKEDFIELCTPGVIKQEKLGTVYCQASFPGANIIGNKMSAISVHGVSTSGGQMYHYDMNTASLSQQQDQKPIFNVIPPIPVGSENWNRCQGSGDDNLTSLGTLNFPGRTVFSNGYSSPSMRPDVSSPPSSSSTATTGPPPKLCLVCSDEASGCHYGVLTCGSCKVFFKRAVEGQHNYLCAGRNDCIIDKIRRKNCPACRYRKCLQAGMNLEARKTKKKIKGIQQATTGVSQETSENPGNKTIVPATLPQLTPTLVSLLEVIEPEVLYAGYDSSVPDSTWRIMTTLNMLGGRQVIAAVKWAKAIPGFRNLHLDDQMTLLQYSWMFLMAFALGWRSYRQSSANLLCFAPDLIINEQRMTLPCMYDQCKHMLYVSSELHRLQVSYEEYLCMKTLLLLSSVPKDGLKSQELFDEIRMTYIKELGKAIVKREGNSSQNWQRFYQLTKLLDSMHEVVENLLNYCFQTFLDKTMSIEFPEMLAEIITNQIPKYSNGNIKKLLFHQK
Chain of Cytochrome P450 1A2 (Homo sapiens) (P05177 whole entry, looked up): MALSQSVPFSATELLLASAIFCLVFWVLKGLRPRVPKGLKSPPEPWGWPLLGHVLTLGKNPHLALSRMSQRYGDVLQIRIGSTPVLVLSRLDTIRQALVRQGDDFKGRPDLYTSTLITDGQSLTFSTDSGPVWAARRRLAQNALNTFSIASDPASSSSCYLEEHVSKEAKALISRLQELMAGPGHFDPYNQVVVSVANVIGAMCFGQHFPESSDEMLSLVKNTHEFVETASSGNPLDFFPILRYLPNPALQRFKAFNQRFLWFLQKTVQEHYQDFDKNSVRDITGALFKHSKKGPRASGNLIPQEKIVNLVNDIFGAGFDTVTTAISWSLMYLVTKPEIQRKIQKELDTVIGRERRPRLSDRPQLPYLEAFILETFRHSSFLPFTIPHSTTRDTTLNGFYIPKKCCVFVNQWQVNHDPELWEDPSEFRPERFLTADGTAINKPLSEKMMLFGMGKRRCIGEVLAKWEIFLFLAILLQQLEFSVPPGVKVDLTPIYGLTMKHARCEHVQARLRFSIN

C#C[C@]1(O)CC[C@H]2[C@@H]3CCc4cc(O)ccc4[C@H]3CC[C@@]21C
active: Potency [8] 20 µM | Potency [9] 31.6 µM
inactive: Potency [1] > 92 µM | Potency [2] > 92 µM | Potency [3] > 92 µM | Potency [4] 25.5 µM | Potency [5] | Potency [6] | Potency [7]

CCOc1ccc2nc(S(N)(=O)=O)sc2c1
inactive: activity change, negative = inhibition ([10]; at 17.2 µM (top of the series)) 7.72% | activity, negative = inhibition ([11]; at 17.2 µM (top of the series)) 12.3% | Potency [12] > 20.6 µM

CN1CCC[C@H]1c1cccnc1
inactive: Potency [1] > 92 µM | Potency [13] > 92 µM | Potency [2] > 92 µM | Potency [3] > 92 µM | Potency [14] > 92 µM | Potency [4] > 92 µM | Potency [5] | Potency [6] | Potency [7] | Potency [15] | Potency [8] | Potency [9] | activity change, negative = cytotoxicity [16] 3.04%

COc1ccccc1N1CCN(CCN(C(=O)c2ccc(I)cc2)c2ccccn2)CC1
inactive: activity change, negative = inhibition ([10]; at 38 µM (top of the series)) -13.6% | activity change, negative = inhibition [17] -16.4% | Potency [12] > 46 µM | Potency [5]

CN(C)c1ccc(N=NS(=O)(=O)O)cc1
active: Potency [6] 31.6 µM | Potency [8] 0.126 µM
inactive: Potency [1] > 92 µM | Potency [2] > 92 µM | Potency [14] > 92 µM | Potency [4] > 92 µM | Potency [5] | Potency [15] | activity change, negative = cytotoxicity [16] 12.3%

O=C1CN(/N=C/c2ccc([N+](=O)[O-])o2)C(=O)N1
active: Potency [13] 7.84 µM | Potency [6] 31.6 µM | activity change, negative = cytotoxicity [7] -97.7%
inactive: Potency [1] > 92 µM | Potency [14] > 92 µM | Potency [5] | Potency [15]

CC(C)NC[C@H](O)COc1cccc2[nH]ccc12
inactive: Potency [12] > 46 µM | Potency [18] > 46 µM | Potency [5]

COc1cc(CNC(=O)CCCC/C=C/C(C)C)ccc1O
inactive: Potency [1] > 92 µM | Potency [13] > 92 µM | Potency [2] > 92 µM | Potency [3] > 92 µM | Potency [14] > 92 µM | Potency [4] > 92 µM | Potency [5] | Potency [6] | Potency [8] | activity change, negative = cytotoxicity [16] -16.6%
active: Potency [7] 5.01 µM

CN(C)CCC(c1ccc(Cl)cc1)c1ccccn1 (stereo not given)
inactive: Potency [1] > 92 µM | Potency [13] > 92 µM | Potency [2] > 92 µM | Potency [3] > 92 µM | Potency [14] > 92 µM | Potency [4] > 92 µM | Potency [5] | Potency [6] | Potency [7] | Potency [15] | Potency [8] | Potency [9] | activity change, negative = cytotoxicity [16] -6.06%

O=C(O)[C@@H]1C[C@@H](C(=O)O)N1
active: Potency [19] 31.6 µM
inactive: Potency [12] > 46 µM | Potency [18] > 46 µM | Potency [5]

c1ccc2sc(SSc3nc4ccccc4s3)nc2c1
inactive: Potency [1] > 92 µM | Potency [13] > 92 µM | Potency [2] > 92 µM | Potency [3] > 92 µM | Potency [14] > 92 µM | Potency [4] > 92 µM | Potency [5] | Potency [6] | Potency [7] | Potency [15] | Potency [8] | Potency [9] | activity change, negative = cytotoxicity [16] -1.46%

Oc1cc2c(cc1O)CN(C(=S)NCCc1ccc(Cl)cc1)CCC2
active: Potency [19] 12.6 µM and 20 µM
inactive and 10 µM (active): Potency [5]
inactive: activity change, negative = inhibition [17] -18.1% | activity, negative = inhibition ([11]; at 38 µM (top of the series)) 6.62% | Potency [12] > 46 µM | Potency [18] > 46 µM

CCCCCCCC/C=C\CCCCCCCC(=O)NCCO
inactive: activity change, negative = inhibition [17] -20.4% | Potency [12] > 46 µM | Potency [5]

O=C(Nc1ccccc1)c1cc([N+](=O)[O-])ccc1Cl
active: Potency [19] 5.01 µM and 631 nM
inactive: activity change, negative = inhibition [17] -5% | activity, negative = inhibition ([11]; at 38 µM (top of the series)) -18.8% | Potency [12] > 46 µM | Potency [18] > 46 µM | Potency [5]

NCCO
inactive: Potency [1] > 92 µM | Potency [13] > 92 µM | Potency [2] > 92 µM | Potency [3] > 92 µM | Potency [14] > 92 µM | Potency [4] > 92 µM | Potency [6] | Potency [7] | Potency [15] | Potency [8] | activity change, negative = cytotoxicity [16] -3.73%

O=C(O)c1cc(=O)c2ccccc2[nH]1
inactive: activity change, negative = inhibition ([10]; at 38 µM (top of the series)) 5.32% | activity change, negative = inhibition [17] 13.2% | Potency [12] > 46 µM | Potency [5]

N=c1ccn2c(n1)O[C@H]1[C@H](O)[C@@H](CO)O[C@H]12
inactive: Potency [19] | Potency [12] > 46 µM | Potency [18] > 46 µM | Potency [5]

O=Nc1ccc2oc(=O)ccc2c1
inactive: activity change, negative = inhibition ([10]; at 38 µM (top of the series)) 22.8% | Potency [12] > 46 µM | Potency [18] > 46 µM | Potency [5]

CCCOC(=O)c1ccc(O)cc1
inactive: Potency [1] > 92 µM | Potency [13] > 92 µM | Potency [2] > 92 µM | Potency [3] > 92 µM | Potency [14] > 92 µM | Potency [4] > 92 µM | Potency [5] | Potency [6] | Potency [7] | Potency [15] | Potency [8] | Potency [9] | activity change, negative = cytotoxicity [16] -13.5% and -15.2%

— PubChem BioAssay (NCATS)
